± gives the standard deviation of the averaged measurements. The full ranking holds about 25,000 sequences; the median of “ln(normalized median fluorescence intensity)” is about 8.6, and the highest 2% start at about 10. This excerpt belongs to a sample that is enriched for the highest values.
System: PfAP2-EXP AP2 domain (GST-tagged)
Assay: gcPBM binding intensity (ln(normalized median fluorescence intensity)); higher = stronger DNA binding
How it was run: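 An Agilent 4 × 180k array of primer-extended double-stranded 36-bp intergenic genomic probes, with negative controls, was incubated for 1 h with GST-tagged P. falciparum DNA-binding domains expressed in E. coli. Alexa488 anti-GST antibody detected bound protein, scanned at 488 nm. Binding intensity is the highest Masliner-normalised natural-log median intensity across replicate spots of either probe orientation.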

| Sequence | gcPBM binding intensity (ln) |
| --- | --- |
| ATTATATTATTTTAAAGTACACACATATATTAATAT [XGTACX_site4769] | 8.63 ± 0.24 |
| AAAAAAAAAAAACATACACACATACATACAGATATA [CACACA_site4681] | 8.5 ± 0.64 |
| TATAAATAAAAACACACACACACATATATATATATA [CACACA_site2268] | 9.99 ± 0.39 |
| GGGGGGAGGGTGAATACACACGTAATAATCATAAAC [CACACA_site8502] | 10.6 ± 0.22 |
| AAAAAAAAAAAACACACACACACACCCAAATATATA [CACACA_site150] | 8.49 ± 0.61 |
| TATATATTAAAAATAGTGCAAAATAATATATATATA [GTGCAC_site9716] | 9.845 ± 0.049 |
| ACAAATACAAAAAAAGGTACACACATAATATATTTA [XGTACX_site5515] | 8.72 ± 0.51 |
| ATATTCAATATATTATGTACACATATATGAGGATAT [XGTACX_site7019] | 8.65 ± 0.41 |
| ATATATATATTTGTATGTACATATATATATTCGTAT [XGTACX_site1640] | 9.23 ± 0.29 |
| AGTTGGATACGAAGATGTACAATAATAATAATTAAG [XGTACX_site3561] | 8.9 ± 0.35 |
| AATATTTTCTGTAATACTTCTTTTCAATTTATTTCG [CACACA_negctrl_site1390] | 8.76 ± 0.45 |
| AAGTATTTTTTTACATGTACATATATATATATATAT [XGTACX_site5065] | 10.2 ± 0.26 |
| ATATATATATATATATGTACTCATATTTTATTATTT [XGTACX_site898] | 10.1 ± 0.3 |
| TTTATAAAAATGAACACACACATATAAATATAAATA [CACACA_site7607] | 8.65 ± 0.44 |
| ATATATATATATATATGTACATATATATACATATAT [XGTACX_site6987] | 10.1 ± 0.43 |
| TAAATAAAATACAAATGTACATAAATAATAAATATA [XGTACX_site1813] | 8.76 ± 0.41 |
| TTTTTTTATTATTAAAGTACTAAAAAATGAAAACTG [XGTACX_site6758] | 8.26 ± 0.18 |
| AAAAAAAAAAGACACACACACATATAAATATAAATA [CACACA_site6899] | 8.75 ± 0.38 |
| TATATATATATATATACATGCATATATATAATATAT [TGCATGCA_site763] | 10.1 ± 0.52 |
| TTTTTTTTTATATTTAGTACATATATATTATTATAT [XGTACX_site3334] | 8.39 ± 0.31 |
| ATTTATTTATTTATATGTACTTATATATGTATTTTC [XGTACX_site6269] | 8.85 ± 0.25 |
| AGAAATAAGAAATATACACACATATAAATATAAATA [CACACA_site7342] | 8.52 ± 0.55 |
| TATATAAACCCGTACACACACATATATGTATATATA [CACACA_site3507] | 8.91 ± 0.25 |
| ATTTTGGAAATAATATGTACATATACATAATATATA [XGTACX_site4177] | 8.36 ± 0.29 |

| Sequence | gcPBM binding intensity (ln) |
| --- | --- |
| AAAAAAAAAAAACACACACACACACTAATATATAAA [CACACA_site8302] | 8.47 ± 0.56 |
| TAATTGTACACATGCACACACAAATATTATAGATGT [CACACA_site6528] | 8.99 ± 0.37 |
| TACTTTATATAAAGATCAAAAAATAAATAATTATAA [TGCATGCA_negctrl_site446] | 8.45 ± 0.21 |
| ATATGTGTTAAAAATGCACACAAAAAAATATACATA [CACACA_site7988] | 8.69 ± 0.49 |
| TCTTTCTTATATTTATATAATTATATTTATTTTATA [GTGCAC_negctrl_site300] | 8.74 ± 0.38 |
| TATAATATAAGGATCACACACAAACACCCATATATA [CACACA_site4468] | 8.74 ± 0.52 |
| TAAACAGACATATAAACACACATATAAACAGACATA [CACACA_site7214] | 8.69 ± 0.56 |
| TGTTAATTAAAGGACTGTACACTAATAATTCTATAA [XGTACX_site5195] | 8.5 ± 0.34 |
| TTTCTTATTTTGGATTGTACGTATATTTTTCATTTT [XGTACX_site224] | 8.93 ± 0.38 |
| TTCATTATTATTAACATACACACGTGTTATATACAC [CACACA_site4112] | 8.66 ± 0.41 |
| TGAAATGATATATAAACACACATATATAAATATGTA [CACACA_site7616] | 8.18 ± 0.42 |
| AAAAAAAAAAAATATACACACACATATATATATATA [CACACA_site9123] | 10 ± 0.45 |
| GCTATAAATATAATCACACATAAATATATAATATAT [CACACA_site5144] | 8.23 ± 0.29 |
| CTAAACCTTTTGAGCACACATATATATATATATATA [CACACA_site1782] | 10.4 ± 0.16 |
| GAATCACTAATTTTTTTACACACCACAATTTAATTT [CACACA_site8311] | 8.94 ± 0.47 |
| AATAATAATAGTAATATGTACATATATATATATATA [TGCATGCA_negctrl_site542] | 10.1 ± 0.33 |
| GAAGAAAAATAAAAAGTGCAAAAAAAGTAAAAATTT [GTGCAC_site9897] | 8.95 ± 0.49 |
| GTATATATTTTTATTTAATAATTTGTTTATTTATTC [CACACA_negctrl_site647] | 8.56 ± 0.22 |
| AATATATGGTTCCTTGATATTAAATTCAATTTAATG [CACACA_negctrl_site71] | 8.41 ± 0.52 |
| GTACACATATAGTAATAATTTTATTATATTTTTTTG [CACACA_negctrl_site843] | 8.46 ± 0.3 |
| ACACAAGCACACAAATGTACATATATATATATATAT [XGTACX_site5146] | 10.2 ± 0.13 |
| AAAAAAAAAAAAGAAACACACATATATATATATATA [CACACA_site140] | 10.1 ± 0.6 |
| ATATATTTATTTATATGTACATATTATATATTATAG [XGTACX_site3371] | 8.55 ± 0.35 |
| TAGATAGATTAAAATACATGCATATTATTAAAAAAT [TGCATGCA_site739] | 8.84 ± 0.13 |
